The text below walks through data of PubChem BioAssay (EPA / NIEHS).

Records with an inconclusive call do not appear. The source made the active and inactive calls. The calls were made as follows: active = hit-call score of the fitted dose curve at least 0.9, where 1 is the maximum; inconclusive = response in the unintended direction; inactive = score below 0.9.

Read-out in the experiment: Cytochrome P450 2B6 (Homo sapiens) (UniProt P20813)
Kind of experiment: CLD_CYP2B6_48hr: CellzDirect (CLD) Gene Expression Assay for xenobiotic metabolism (CYP2B6) at 48 hours (AID 2283699).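 Also: actives raise transcript level above DMSO so potency reflects induction.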 Here is the method:
CLD_48hr is a cell-based, multiplexed-readout assay that uses hepatocyte, a human liver primary cell, with measurements taken at 48 hours after chemical dosing in a 96-well plate.CLD_CYP2B6_48hr is one of 16 assay component(s) measured or calculated from the CLD_48hr assay. It is designed to make measurements of mRNA induction, a form of inducible reporter, as detected with chemiluminescence signals by Quantitative Nuclease Protection Assay (qNPA) technology.Data from the assay component CLD_CYP2B6_48hr was analyzed at the endpoint, CLD_CYP2B6_48hr, in the positive analysis fitting direction relative to DMSO as the negative control and baseline of activity. Using a type of inducible reporter, gain-of-signal activity can be used to understand changes in the reporter gene as they relate to the gene CYP2B6. Furthermore, this assay endpoint can be referred to as a primary readout. To generalize the intended target to other relatable targets, this assay endpoint is annotated to the cyp intended target family, where subfamily is xenobiotic metabolism.
Human hepatocyte cultures were treated daily for two consecutive days with fresh dosing solutions containing appropriate concentrations of the 320 ToxCast chemicals (chemical identities were blinded to CellzDirect and other ToxCast collaborators), vehicle control (0.2% DMSO), and positive control inducers as summarized in Table 1. Due to the large number of treatment groups and chemicals examined, the ToxCast chemicals were divided into two groups (spanning two independent cultures of hepatocytes from separate donor preparations (Hu778: ToxCast plates 1 and 2; Hu776: ToxCast plates 3 and 4). Each preparation of human hepatocyte cultures was treated with respective vehicle control, medium only control, set of six positive controls/reference chemicals for the five hepatic receptor pathways, and a subset of eight of the ToxCast chemicals (indoxacarb, pyrithiobac-sodium, norflurazon, cyhalofop-butyl, methomyl, thiram, acetochlor, and propiconazole). These replicate data, coupled with internal replicates designed within the blinded ToxCast chemical library, provided additional data to evaluate interindividual differences between hepatocyte preparations and their potential impact on chemical profiles.Cell morphology and integrity were evaluated using phase-contrast microscopy as an indicator of hepatocyte cell health (Tyson & Green, 1987). Cultures for each treatment group (i.e., media, vehicle [0.2% DMSO], positive control inducers [multiple concentrations], and the ToxCast chemicals [multiple concentrations]) were observed and cell morphology was assessed relative to vehicle control cultures at each harvest time point (0, 6, 24, or 48 h). […] Images were evaluated at the conclusion of the study to assess changes in cell integrity and account for the effects of chemical exposure on uncharacteristic changes in concentration-dependent gene expression profiles. The results from these determinations of apparent cytotoxicity were annotated (yes/no) alongside the corresponding qNPA data for reference.At the conclusion of each treatment period, hepatocyte cultures (96-well) were washed with 1 volume of HBSS, lysed by addition of 25 ul ArrayPlate lysis buffer (HTG, Tucson, AZ), and 70 ul/well of Denaturation Oil, denatured by incubation at 95C for 10 min, and frozen at approximately -70C until analysis by nuclease protection assay (qNPA) (Roberts et al., 2007). For qNPA analysis, cell lysates were thawed at 50C for approximately 30 min, qNPA probes were added, and samples were incubated at 95C for 10 min to begin the detection process by denaturing the target RNA, dissociating the duplexes and secondary structure hybridization. At the conclusion of the hybridization period, S1 nuclease reagent was added to each sample to digest all nonprotected nucleotides at 50C for 60-90 min. […]
On to `COCC(C)N(C(=O)CCl)c1c(C)csc1C` (stereo not given), for which the AC50 was 5.14 µM (active). Still for that read-out and setting: then `CS(=O)(=O)c1cc(C(F)(F)F)ccc1C(=O)c1cnoc1C1CC1`, with 9.48 µM (active); and `COC(=O)c1c(C(F)F)nc(C(F)(F)F)c(C2=NCCS2)c1CC(C)C`, with 0.378 µM (active).

`CS(=O)(=O)c1ccc(C(=O)C2C(=O)CCCC2=O)c([N+](=O)[O-])c1`: the molecule was classed as inactive.

In the case of `CCCCC(O)(Cn1cncn1)c1ccc(Cl)cc1Cl` (stereo not given), the half-maximal activity concentration (AC50) is 0.63 µM (active). Same read-out and setting: the result for `CC(C)NC(=O)N1CC(=O)N(c2cc(Cl)cc(Cl)c2)C1=O` reads 3.92 µM (active). For `O=C1C2CC=CCC2C(=O)N1SC(Cl)(Cl)Cl` (stereo not given), the molecule was classed as inactive.

On to `CC1(C)C(C=C(Cl)Cl)C1C(=O)OC(C#N)c1cccc(Oc2ccccc2)c1` (stereo not given), for which the AC50 is 6.46 µM (active). Same read-out and setting: the result for `N#CN=C1SCCN1Cc1ccc(Cl)nc1` reads 9.25 µM (active); that for `COP(=S)(OC)SCn1nnc2ccccc2c1=O`, 4.19 µM (active). Consider `Cc1cc(C)nc(Nc2ccccc2)n1`, for which the half-maximal activity concentration (AC50) was 1.61 µM (active).

For the molecule `Cc1c(COC(=O)[C@@H]2[C@H](/C=C(\Cl)C(F)(F)F)C2(C)C)cccc1-c1ccccc1`, the AC50 is 3.39 µM (active). The same measure, in the same setting: then `CCC(C)n1c(=O)[nH]c(C)c(Br)c1=O` (stereo not given), with 3.28 µM (active). As to `Nc1c(Cl)c(Cl)nc(C(=O)O)c1Cl`, the result was inactive. As to `COP(=O)(OC)O/C(C)=C/C(=O)N(C)C`, the result was inactive.

As for `CCOc1cc(C(C)(C)C)ccc1C1COC(c2c(F)cccc2F)=N1` (stereo not given), the concentration at half-maximal activity (AC50) was 2.11 µM (active). Still for that read-out and setting: then `CCOP(=S)(OCC)Oc1nc(Cl)n(C(C)C)n1`, with 0.427 µM (active).

Turning to `CSC(=O)c1c(C(F)F)nc(C(F)(F)F)c(C(=O)SC)c1CC(C)C`, the AC50 was 0.416 µM (active). For the molecule `C=CCOC(=O)C(C)(C)OC(=O)c1cc(-n2c(=O)cc(C(F)(F)F)n(C)c2=O)ccc1Cl`, the concentration at half-maximal activity (AC50) was 0.168 µM (active). `CCSC(=O)N1CCCCCC1`: the AC50 was 0.378 µM (active). Turning to `CCOc1nc(F)cc2nc(S(=O)(=O)Nc3c(Cl)cccc3Cl)nn12`, the AC50 was 7.88 µM (active). With `COc1cc(Cl)c(OC)cc1Cl`, the AC50 was 0.0752 µM (active). Still for that read-out and setting: the result for `CCCCC(C#N)(Cn1cncn1)c1ccc(Cl)cc1` (stereo not given) reads 4.45 µM (active); that for `CC(C)Nc1nc(Cl)nc(NC(C)C)n1`, 3.11 µM (active). As for `COCc1cnc(C2=NC(C)(C(C)C)C(=O)N2)c(C(=O)O)c1` (stereo not given), the molecule was called inactive. With `CCOP(=O)(OCC)Oc1nc(Cl)c(Cl)cc1Cl`, the concentration at half-maximal activity (AC50) is 3.97 µM (active). On the same count and under the same terms, then `CCCCOCN(C(=O)CCl)c1c(CC)cccc1CC`, with 2.5 µM (active); and `O=C(Nc1ccccc1-c1ccc(Cl)cc1)c1cccnc1Cl`, with 1.89 µM (active). For `Clc1nc(Cl)nc(Nc2ccccc2Cl)n1`, the molecule was classed as inactive. Regarding `CC(C)C1(C)N=C(c2ncccc2C(=O)O)NC1=O` (stereo not given), the half-maximal activity concentration (AC50) is 0.000587 µM (active).

In the case of `OC(c1ccc(Cl)cc1)(c1ccc(Cl)cc1)C(Cl)(Cl)Cl`, the concentration at half-maximal activity (AC50) is 4.47 µM (active). Regarding `C=C(C)CN(CC)c1c([N+](=O)[O-])cc(C(F)(F)F)cc1[N+](=O)[O-]`, the result was inactive. As to `O=P(O)(O)CCCl`, the molecule was called inactive.

In the case of `CC1(C)CCC(=Cc2ccc(Cl)cc2)C1(O)Cn1cncn1` (stereo not given), the concentration at half-maximal activity (AC50) is 4.01 µM (active).

As for `CCCC(=NOCC)C1=C(O)CC(CC(C)SCC)CC1=O` (stereo not given), the call was inactive. Take `CCN(CC)C(=O)C(C)Oc1cccc2ccccc12` (stereo not given): the AC50 is 6.33 µM (active). On to `O=C(O)c1c(Cl)ccc2cc(Cl)cnc12`, for which the call was inactive.

For the molecule `CCNP(=S)(OC)O/C(C)=C/C(=O)OC(C)C` (stereo not given), the concentration at half-maximal activity (AC50) was 0.598 µM (active). Same read-out and setting: the result for `COC(=O)N(C(=O)N1CO[C@@]2(C(=O)OC)Cc3cc(Cl)ccc3C2=N1)c1ccc(OC(F)(F)F)cc1` reads 0.505 µM (active); that for `COC(=O)NC(=S)Nc1ccccc1NC(=S)NC(=O)OC`, 20 µM (active).

In general, AC50 refers to the concentration giving half of the maximal activity seen.
